Laboratory results from PubChem BioAssay (Tox21).
Inconclusive results are not listed. Activity calls are given as the source filed them. Unless noted, calls follow the shape of the full dose curve.

Legend:
[1] = Nuclear factor erythroid 2-related factor 2/antioxidant responsive element (Nrf2/ARE) small molecule agonists: qHTS cell viability counter screen in human keratinocytes (AID 1919968; active = well fitted curve in the direction sought with a large enough effect in the repeat runs; an effect the other way counts as inactive or inconclusive; also: nearly all actives have a fitted effect of over 55% in size)
How it was run: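 Cells of the KeratinoSens line were plated at 1,500 per well and left for 5 h before compound transfer from DMSO stocks. After a 23 h incubation (37 C, 5% CO2), CellTiter-Fluor was added. Signal was taken as fluorescence intensity 1 h later.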

[2] = Nuclear factor erythroid 2-related factor 2/antioxidant responsive element (Nrf2/ARE) small molecule agonists: luciferase reporter gene qHTS assay in human keratinocytes (AID 1919969); also: nearly all actives have a fitted effect of over 35% in size
[3] = molecular target: Gonadotropin-releasing hormone receptor (Homo sapiens) (UniProt P30968); test: Human gonadotropin-releasing hormone receptor (GnRHR) small molecule agonists, calcium flux assay in GnRHR-HEK293 cells (AID 1920063); also: nearly all actives have a fitted effect of over 35% in size
Gonadotropin-releasing hormone receptor (Homo sapiens), sequence (P30968 whole entry, looked up): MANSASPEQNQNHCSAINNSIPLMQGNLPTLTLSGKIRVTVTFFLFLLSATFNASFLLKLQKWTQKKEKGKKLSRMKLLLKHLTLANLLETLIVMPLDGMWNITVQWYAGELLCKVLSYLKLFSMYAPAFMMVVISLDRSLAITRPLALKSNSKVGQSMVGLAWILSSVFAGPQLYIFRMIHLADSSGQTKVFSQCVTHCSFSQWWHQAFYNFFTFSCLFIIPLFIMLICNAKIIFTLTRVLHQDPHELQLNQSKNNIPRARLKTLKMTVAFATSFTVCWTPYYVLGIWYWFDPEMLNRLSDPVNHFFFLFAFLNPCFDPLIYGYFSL
How it was run: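 Compounds dissolved in DMSO are pin-transferred onto dye-loaded GnRHR-HEK293 cells, which were seeded 18 h before at 37 C/5% CO2. Calcium signal is read as fluorescence intensity at 1 s intervals for 3 min.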

[4] = molecular target: KiSS-1 receptor (Homo sapiens) (UniProt Q969F8); test: Human kisspeptin (KISS1R) small molecule agonists, calcium flux assay in KISS1R-HEK293 cells (AID 1920064; active = well fitted curve in the direction sought with a large enough effect in the repeat runs; an effect the other way counts as inactive or inconclusive)
KiSS-1 receptor (Homo sapiens), sequence (Q969F8 whole entry, looked up): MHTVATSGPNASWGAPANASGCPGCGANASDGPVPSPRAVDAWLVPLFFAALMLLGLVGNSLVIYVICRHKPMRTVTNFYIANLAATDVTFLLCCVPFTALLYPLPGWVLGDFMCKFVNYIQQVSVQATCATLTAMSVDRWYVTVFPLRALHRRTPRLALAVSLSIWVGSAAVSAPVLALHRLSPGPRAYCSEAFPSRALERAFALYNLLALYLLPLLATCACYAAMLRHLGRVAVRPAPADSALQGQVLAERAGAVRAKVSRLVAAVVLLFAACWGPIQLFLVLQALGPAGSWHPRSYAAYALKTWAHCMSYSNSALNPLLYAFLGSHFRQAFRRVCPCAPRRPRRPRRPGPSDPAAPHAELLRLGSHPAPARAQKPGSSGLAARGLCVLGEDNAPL
How it was run: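 Cell line: HEK293, stable human KISS1R. Dye loading 1 h at 37 C after 18 h culture. Read: kinetic fluorescence, 480/540 nm, 3 min at 1 s intervals.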

[5] = G protein-coupled receptor (GPCR) small molecule agonists, calcium flux assay: HEK293 wild type cell line counter screen (AID 1920065)
How it was run: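 Tox21 10K compounds, 15 concentrations each in triplicate, pin-transferred in DMSO onto dye-loaded cells; kinetic read at 480/540 nm for 3 min, 1 s intervals.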

[6] = p53 small molecule agonists, cell-based qHTS assay with human liver microsomes (AID 1963577)
How it was run: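 p53RE-bla cells, 4,000/well, compound added after 5 h, with human liver microsomes 0.5 mg/mL and NADPH 0.5 mg/mL final; 16 h at 37 C, then LiveBLAzer 2 h RT, fluorescence.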

[7] = p53 small molecule agonists, cell-based qHTS assay with rat liver microsomes (AID 1963578)
How it was run: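 p53RE-bla cells, 4,000/well, pre-incubated 5 h, then given compounds plus rat liver microsomes (0.5 mg/mL final) and NADPH (0.5 mg/mL final). Incubation 16 h at 37 C; beta-lactamase reporter read by LiveBLAzer fluorescence after 2 h at room temperature.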

[8] = p53 small molecule agonists, cell-based qHTS assay with human liver microsomes: qHTS cell viability counter screen (AID 1963579); also: nearly all actives have a fitted effect of over 45% in size
How it was run: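 p53RE-bla cells, 4,000/well, dosed 5 hours after plating, with human liver microsomes (0.5 mg/mL final) plus NADPH (0.5 mg/mL final), 16 hours at 37 C. Viability read as CellTiter-Glo luminescence after 30 min at room temperature.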

[9] = p53 small molecule agonists, cell-based qHTS assay with rat liver microsomes: qHTS cell viability counter screen (AID 1963580); also: nearly all actives have a fitted effect of over 45% in size
How it was run: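 Rat liver microsome (0.5 mg/mL final) and NADPH (0.5 mg/mL final) co-incubation with compounds for 16 h at 37 C on HCT-116 p53RE-bla cells; cytotoxicity taken from intracellular ATP luminescence.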

[10] = p53 small molecule agonists, cell-based qHTS assay: qHTS cell viability counter screen (AID 1963581); also: nearly all actives have a fitted effect of over 45% in size
How it was run: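 ATP content measured by luminescence in HCT-116 p53RE-bla cells treated 16 h at 37 C, same wells as the reporter screen.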

[11] = p53 small molecule agonists, cell-based qHTS assay (AID 1963582; active = well fitted activation curve with a large enough effect in the signal ratio in the repeat runs, not every such curve was filed as active; the % refers to the signal ratio)
How it was run: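 16 h compound exposure (37 C) of p53 response element–bla cells, preceded by 5 h recovery at 37 C/5% CO2; read-out via LiveBLAzer B/G FRET substrate, 2 h RT, fluorescence intensity.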

[12] = molecular target: 5-hydroxytryptamine receptor 2A (Homo sapiens) (UniProt P28223); test: 5-hydroxytryptamine receptor 2A (HTR2A) small molecule antagonists, cell-based qHTS assay (AID 1963586); also: nearly all actives have a fitted effect of over 45% in size
5-hydroxytryptamine receptor 2A (Homo sapiens), sequence (P28223 whole entry, looked up): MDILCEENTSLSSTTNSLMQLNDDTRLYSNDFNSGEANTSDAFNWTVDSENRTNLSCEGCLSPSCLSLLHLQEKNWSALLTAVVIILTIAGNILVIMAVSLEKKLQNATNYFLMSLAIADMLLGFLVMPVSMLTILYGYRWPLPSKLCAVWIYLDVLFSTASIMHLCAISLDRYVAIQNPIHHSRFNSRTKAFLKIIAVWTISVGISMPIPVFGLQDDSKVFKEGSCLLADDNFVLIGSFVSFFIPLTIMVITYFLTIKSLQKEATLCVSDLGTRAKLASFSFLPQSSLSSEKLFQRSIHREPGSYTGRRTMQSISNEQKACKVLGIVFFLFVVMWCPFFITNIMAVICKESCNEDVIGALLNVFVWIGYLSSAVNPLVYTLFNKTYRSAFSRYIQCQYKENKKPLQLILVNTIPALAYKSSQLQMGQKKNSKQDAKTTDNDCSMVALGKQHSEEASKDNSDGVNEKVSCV
How it was run: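 CHO cells stably expressing human HTR2A were plated for 18 h at 37 C, then loaded with calcium dye for 1 h. Compounds were preincubated 5 min at room temperature before DOI (4 nM solution) was added. Kinetic fluorescence was read for 3 min.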

[13] = molecular target: 5-hydroxytryptamine receptor 2A (Homo sapiens) (UniProt P28223); test: 5-hydroxytryptamine receptor 2A (HTR2A) small molecule agonists, cell-based qHTS assay (AID 1963587); also: nearly all actives have a fitted effect of over 30% in size
How it was run: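 Kinetic calcium-flux fluorescence (2 min, 1 sec intervals) after compound addition in agonist mode. HTR2A-CHO cells were cultured 18 h, then dye-loaded 1 h at 37 C.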

[14] = molecular target: Muscarinic acetylcholine receptor M1 (Homo sapiens) (UniProt P11229); test: Cholinergic receptor muscarinic 1 (CHRM1) small molecule antagonists, cell-based qHTS assay (AID 1963588); also: nearly all actives have a fitted effect of over 40% in size
Muscarinic acetylcholine receptor M1 (Homo sapiens), sequence (P11229 whole entry, looked up): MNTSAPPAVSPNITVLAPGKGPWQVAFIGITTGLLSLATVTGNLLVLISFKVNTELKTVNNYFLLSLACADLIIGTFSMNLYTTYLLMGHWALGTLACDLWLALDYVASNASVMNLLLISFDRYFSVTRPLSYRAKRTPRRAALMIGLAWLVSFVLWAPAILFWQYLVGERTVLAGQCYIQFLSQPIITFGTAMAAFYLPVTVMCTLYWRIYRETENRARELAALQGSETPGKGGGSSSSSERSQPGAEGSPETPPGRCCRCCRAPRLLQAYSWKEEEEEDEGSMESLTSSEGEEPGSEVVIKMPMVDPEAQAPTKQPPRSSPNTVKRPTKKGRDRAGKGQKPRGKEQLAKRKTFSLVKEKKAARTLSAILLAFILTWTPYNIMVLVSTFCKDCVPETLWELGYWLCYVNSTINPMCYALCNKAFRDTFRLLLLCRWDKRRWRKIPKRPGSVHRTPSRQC
How it was run: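 Compounds were tested at 15 concentrations in three independent runs. Dye-loaded CHRM1-CHO cells were exposed 5 min at room temperature before stimulation by acetylcholine added at 50nM. Intracellular calcium was read kinetically on FDSS for 3 min.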

[15] = molecular target: Muscarinic acetylcholine receptor M1 (Homo sapiens) (UniProt P11229); test: Cholinergic receptor muscarinic 1 (CHRM1) small molecule agonists, cell-based qHTS assay (AID 1963589); also: nearly all actives have a fitted effect of over 35% in size
How it was run: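 Homogeneous fluorescence calcium flux, agonist mode. Human M1-expressing CHO cells; compound dosed at 15 concentrations, three independent runs; signal sampled every 1 sec.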

[16] = cAMP Responsive Elements (CRE) small molecule agonists, cell-based qHTS assay (AID 1963590)
How it was run: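 HEK 293T cells stably bearing CRE-bla were plated at 2,000 cells per well and rested 18 h. Compounds, positive controls or DMSO were added for 3 h at 37 C. LiveBLAzer B/G substrate was then loaded for 2 h at room temperature.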

[17] = cAMP Responsive Elements (CRE) small molecule antagonists, cell-based qHTS assay (AID 1963591; active = well fitted inhibition curve with a large enough effect in the signal ratio in the repeat runs, not every such curve was filed as active; the % refers to the signal ratio)
How it was run: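 First, CRE-bla HEK293T cells settled 18 h at 37 C. Next, compound and 0.25 uM final NKH477 were applied for 3 h. Last, LiveBLAzer B/G substrate was loaded for 2 h at room temperature.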

[18] = molecular target: Beta-2 adrenergic receptor (Homo sapiens) (UniProt P07550); test: Adrenergic beta2 receptor (ADRB2) small molecule antagonists, cell-based qHTS assay (AID 1963592); also: series mostly up to about 92 µM; nearly all actives have a fitted effect of over 50% in size
Beta-2 adrenergic receptor (Homo sapiens), sequence (P07550 whole entry, looked up): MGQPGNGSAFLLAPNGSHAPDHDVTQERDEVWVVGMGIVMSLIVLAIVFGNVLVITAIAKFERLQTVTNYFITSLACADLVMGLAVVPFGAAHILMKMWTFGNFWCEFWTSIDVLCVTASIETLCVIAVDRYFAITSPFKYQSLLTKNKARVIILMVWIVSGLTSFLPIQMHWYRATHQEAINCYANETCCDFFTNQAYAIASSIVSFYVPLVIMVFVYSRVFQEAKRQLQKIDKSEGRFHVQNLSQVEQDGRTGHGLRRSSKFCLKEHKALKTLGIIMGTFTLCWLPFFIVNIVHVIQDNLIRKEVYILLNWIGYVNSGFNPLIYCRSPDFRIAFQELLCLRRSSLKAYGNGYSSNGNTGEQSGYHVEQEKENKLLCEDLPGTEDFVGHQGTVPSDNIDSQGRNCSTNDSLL
How it was run: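 Assay format: CHO-ADRB2 cells, 18-20hr seeding at 37C/5% CO2, then compound plus 1nM isoproterenol agonist mix for 0.5hr RT. Homogeneous time-resolved fluorescence cAMP detection after 1hr, expressed as 665/615 nm ratio.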

[19] = molecular target: D(2) dopamine receptor (Homo sapiens) (UniProt P14416); test: Dopamine D2 receptor (DRD2) small molecule agonists, cell-based qHTS assay (AID 1963594); also: nearly all actives have a fitted effect of over 35% in size
D(2) dopamine receptor (Homo sapiens), sequence (P14416 whole entry, looked up): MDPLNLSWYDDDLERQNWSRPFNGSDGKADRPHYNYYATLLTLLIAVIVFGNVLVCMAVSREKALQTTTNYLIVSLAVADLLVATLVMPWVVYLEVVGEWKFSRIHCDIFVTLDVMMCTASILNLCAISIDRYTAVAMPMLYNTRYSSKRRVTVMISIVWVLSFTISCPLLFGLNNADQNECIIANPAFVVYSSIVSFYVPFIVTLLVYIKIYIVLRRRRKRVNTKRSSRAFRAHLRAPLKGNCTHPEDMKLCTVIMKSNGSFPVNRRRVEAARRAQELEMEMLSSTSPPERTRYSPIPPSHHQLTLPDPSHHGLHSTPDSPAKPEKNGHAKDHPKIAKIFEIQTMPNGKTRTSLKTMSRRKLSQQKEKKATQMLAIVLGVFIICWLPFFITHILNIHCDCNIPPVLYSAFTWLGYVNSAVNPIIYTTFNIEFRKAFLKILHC
How it was run: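 cAMP accumulation in DRD2-HEK293 cells measured by HTRF after 1 h detection; compounds added 10 min before NKH477 (200nM […]) forskolin-analogue stimulation, 30 min at room temperature, with Ro20-1724 present at 0.1 mM final.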

[20] = molecular target: D(2) dopamine receptor (Homo sapiens) (UniProt P14416); test: Dopamine D2 receptor (DRD2) small molecule antagonists, cell-based qHTS assay (AID 1963595; active = well fitted inhibition curve with a large enough effect in the signal ratio in the repeat runs, with a control signal flat; the % refers to the signal ratio)
How it was run: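 Stable D2 receptor HEK293 line, 24 h after seeding. Compound preincubated 10 min, then quinpirole (12 nM) with forskolin analogue NKH477 (200 nM), 30 min, room temperature. Detection by time-resolved FRET of cAMP.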

Measured: Potency

O=[N+]([O-])c1ccccc1
inactive: all assays above

CCCCC(CC)C(=O)Cl (stereo not given)
inactive: all assays above

C#CCO
inactive: all assays above
